The target of experiment [1] is Peroxisome proliferator-activated receptor gamma (Homo sapiens) (UniProt P37231). The experiment in a line: qHTS assay for small molecule agonists of peroxisome proliferator-activated receptor gamma signaling (AID 588536; active = well fitted curve in the direction sought with a large enough effect in the signal ratio, with a control signal flat, not every such curve was filed as active; the % refers to the signal ratio;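 also: 0% = DMSO basal wells and 100% = rosiglitazone at 2 µM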). The settings on record: HEK293 PPARg-UAS-bla, beta-lactamase ratio, 16 h, percent of rosiglitazone response, DMSO as zero; series mostly up to 76.7 µM. The method in brief:
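Ratiometric blue/green fluorescence (405 nm excitation; 460 and 530 nm emission) from CCF4-loaded HEK293 reporter cells serves as signal. Exposure to test compounds lasts 16 h at 37 C in medium containing 1% charcoal/dextran-treated serum.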

Experiment [2] concerns the target Vitamin D3 receptor (Homo sapiens) (UniProt P11473). The experiment in a line: qHTS assay for small molecule antagonists of vitamin D receptor signaling (AID 588541; calls by dose curve;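 also: receptor activated by calcitriol during compound treatment; % is scaled to controls: 0 for no effect and ±100 for the full control effect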). The settings on record: HEK293T VDR-UAS-bla, beta-lactamase ratio, antagonist mode; series mostly up to 76.7 µM. In short, it runs like this:
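VDR-UAS-bla HEK293T cells (2000/well, 2% charcoal-stripped FBS) were treated with titrated compounds plus 1-alpha,25-dihydroxyvitamin D3 (50 nM or 3 nM final) for 16 h at 37 C. CCF4 beta-lactamase fluorescence was read; Hill fits gave IC50.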

The target is the same in experiment [3]. The experiment in a line: qHTS assay for small molecule agonists of vitamin D receptor signaling (AID 588543; calls by dose curve;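 also: 0% = DMSO basal and 100% = reference agonist control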). Particulars: HEK293T VDR-UAS-bla, beta-lactamase ratio, 16 h; series mostly up to 76.8 µM. The method in brief: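 qHTS in agonist mode: compound titrations stimulate a VDR-driven β-lactamase reporter in HEK293T cells over 16 h at 37 °C. Response normalized to 50 nM 1α,25-dihydroxyvitamin D3 = 100%, DMSO = 0%; Hill fitting gives EC50 and maximal response.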
For orientation: In qHTS, concentration-response curves come from the screen itself.

Experiment [4] can be described thus: qHTS assay for small molecule agonists of retinoid X receptor alpha signaling (AID 588544; calls by dose curve;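 as to activation: 0% = DMSO basal wells and 100% = reference agonist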). The settings on record: HEK293T RXRa-UAS-bla, beta-lactamase reporter, 18 h; 530 nm emission.
Experiment [5] deals with Retinoic acid receptor RXR-alpha (Homo sapiens) (UniProt P19793). The experiment is described as above. Particulars: HEK293T RXRa-UAS-bla, beta-lactamase reporter, 18 h; series mostly up to 76.7 µM.
Experiment [6] can be described thus: qHTS assay for small molecule antagonists of retinoid X receptor alpha signaling (AID 588546; active = well fitted inhibition curve with a large enough effect in the signal ratio, with a control signal flat, not every such curve was filed as active; the % refers to the signal ratio;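 also: cells stimulated with 9-cis-retinoic acid as agonist; % is scaled to controls: 0 for no effect and ±100 for the full control effect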). Particulars: HEK293T RXRa-UAS-bla, beta-lactamase ratio, antagonist mode; measured here: W530 green channel, cytotoxicity proxy. The method in brief: (§1)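 Beta-lactamase reporter inhibition, read as CCF4 fluorescence ratio (ex 405, em 460/530 nm) after 2 h at RT. HEK293T UAS-bla cells, 2500/well, were stimulated with 9-cis-RA at 500 or 100 nM final alongside test compound for 18 h at 37 C.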

Experiment [7] deals with Retinoic acid receptor RXR-alpha (Homo sapiens) (UniProt P19793). The description is as above. Particulars: HEK293T RXRa-UAS-bla, beta-lactamase ratio, antagonist mode. In short, it runs like this: as §1
In experiment [8] the target is Thyroid hormone receptor beta (Homo sapiens) (UniProt P10828). The experiment in a line: qHTS assay for small molecule antagonists of thyroid hormone receptor beta signaling (AID 588547; active = well fitted inhibition curve with a large enough effect in the signal ratio, with a control signal flat, not every such curve was filed as active; the % refers to the signal ratio;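 also: cells stimulated with 0.4 nM T3 agonist during compound exposure; % is scaled to controls: 0 for no effect and ±100 for the full control effect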). Particulars: TR-UAS-bla HEK293, beta-lactamase ratio, antagonist mode, 18 h. In short, it runs like this: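 TR-UAS-bla GripTite HEK293 cells in 2% charcoal/dextran FBS medium were preincubated 4 h at 37 C, given compound (0.59 nM to 92 uM) plus 0.4 nM T3 (final) for 18 h, then CCF4 for 2 h at RT; Hill fit gave IC50.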

Experiment [9] concerns the target Voltage-gated inwardly rectifying potassium channel KCNH2 (Homo sapiens) (UniProt Q12809). The experiment in a line: qHTS Assay for Small Molecule Inhibitors of the Human hERG Channel Activity (AID 588834).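 Also: top concentration of the series differs between compounds; % is scaled to controls: 0 for no effect and ±100 for the full control effect; lower thallium flux fluorescence means stronger hERG block; nearly all actives have a fitted effect of over 50% in size.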 Particulars: U2OS BacMam hERG, FluxOR thallium flux fluorescence; series mostly up to 92.2 µM. The method in brief: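 Measured: FluxOR fluorescence after thallium stimulation in U2OS cells transduced with hERG by baculovirus. Compounds pre-incubated around 10 min; medium Opti-MEM with 2% FCS. AC50 from Hill equation.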

Experiment [10] in a line: qHTS assay for small molecule agonists of the antioxidant response element (ARE) signaling pathway (AID 651741; active = well fitted activation curve with a large enough effect in the signal ratio; the % refers to the signal ratio; also: % of control where 0% means no effect). The settings on record: HepG2 ARE-bla reporter, beta-lactamase FRET ratio, 16 h; series mostly up to 96 µM. The method in brief: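 Compounds in DMSO are pinned onto HepG2 ARE-bla cells (2,000/well) that were preincubated 5 h; plates stay 16 h at 37 C, then beta-lactamase activity is detected with LiveBLAzer B/G substrate by fluorescence.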

A short description of experiment [11]: qHTS assay for small molecule activators of the p53 signaling pathway (AID 651743; active = well fitted activation curve with a large enough effect in the signal ratio, not every such curve was filed as active; the % refers to the signal ratio; also: % of control where 0% means no effect). The settings on record: HCT-116 p53RE-bla, beta-lactamase FRET ratio, 16 h; activation: stronger effect = higher value. In short, it runs like this: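 Cell-based beta-lactamase reporter (p53 response elements, HCT-116 background). After a 5-hour preincubation, cells received compound for 16 hours at 37 C; substrate development ran 2 hours at room temperature.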

The nature of experiment [12]: qHTS assay for small molecule activators of the nuclear factor-kappa B (NF-kB) signaling pathway (AID 651749; active = well fitted activation curve with a large enough effect in the signal ratio; the % refers to the signal ratio; also: % of control where 0% means no effect). The settings on record: NF-kB-bla ME-180 cells, beta-lactamase FRET ratio, 16 h; activation: stronger effect = higher value. In short, it runs like this: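 Screening used 2,000 ME-180 reporter cells per well exposed to pinned compound (23 nL) or DMSO; after 16 hr at 37C, beta-lactamase expression under NF-kB control was assessed through FRET.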

Experiment [13] in a line: qHTS assay for small molecule disruptors of the mitochondrial membrane potential - 5 hr assay (AID 651755; calls by dose curve; also: % is scaled to controls: 0 for no effect and ±100 for the full control effect; nearly all actives have a fitted effect of over 40% in size). The settings on record: JC-1-type ratio dye; series mostly up to 92.2 µM. In short, it runs like this: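 HepG2 cells, attached overnight at 37C, were exposed to compound or DMSO for 5 hr at 37C, 5% CO2. Mito-MPS dye was then added for 30 min, and fluorescence read at 490/535 nm (monomers) and 540/590 nm (aggregates).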

In experiment [14] the target is Tumor necrosis factor (Homo sapiens) (UniProt P01375). The experiment in a line: qHTS assay to identify small molecules that stimulate Tumor Necrosis Factor-alpha (TNF-alpha) secretion (AID 651757; active = well fitted curve in the direction sought with a large enough effect in the signal ratio; the % refers to the signal ratio; also: 0% is about no effect). The settings on record: Human cells, HTRF 665/615 ratio; series mostly up to 92.2 µM. In short, it runs like this: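 THP-1 cells (3000/well) exposed to compounds 17 hrs at 37 C. Secreted TNF-alpha detected by HTRF with cryptate- and XL665-labeled anti-TNF-alpha antibodies after 3 hr at room temperature.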

The nature of experiment [15]: qHTS assay for environmental chemicals that activate the Aryl hydrocarbon Receptor (AhR) signaling pathway (AID 651777). Also: % of control where 0% means no effect; nearly all actives have a fitted effect of over 15% in size. The settings on record: 1A2-DRE human hepatoma cells, luciferase, 24 h; activation: stronger effect = higher value. In short, it runs like this: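 Quantitative HTS in stably transfected human liver-derived cells whose luciferase gene sits downstream of the CYP1A2 promoter and dioxin response element. After 24 hr exposure at 37 C, One-Glo luminescence was measured.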

The target of experiment [16] is Peroxisome proliferator-activated receptor alpha (Homo sapiens) (UniProt Q07869). The experiment in a line: qHTS assay for small molecule agonists of the peroxisome proliferator-activated receptor alpha (PPARalpha) signaling pathway (AID 651778). Also: % of control where 0% means no effect. The settings on record: PathHunter PPARalpha complementation, chemiluminescence, 6 h; stronger effect = higher value. The method in brief: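 Cells plated at 2,000/well and held overnight at 37 C, 5% CO2, then compound added by pin tool for 6 hr; after PathHunter detection reagent and 60 min at room temperature, chemiluminescence from enzyme complementation was read.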

For experiment [17], the target named is Nuclear receptor ROR-gamma (Homo sapiens) (UniProt P51449). The experiment in a line: qHTS assay for small molecule antagonists of the retinoid-related orphan receptor gamma (ROR-gamma) signaling pathway (AID 651802).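 Also: luciferase reporter luminescence driven by ROR response element; % is scaled to controls: 0 for no effect and ±100 for the full control effect; nearly all actives have a fitted effect of over 60% in size.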 Particulars: ROR-gamma antagonist cell reporter assay; series mostly up to 92.2 µM. The method in brief:
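CHO cells with TET-inducible ROR-gamma and RORE-luciferase reporter, dosed then doxycycline-induced. After 16 h at 37C, One-Glo luminescence read; decreased signal indicates antagonism.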

Experiment [18] can be described thus: qHTS assay for small molecule agonists of the antioxidant response element (ARE) signaling pathway measured by Nrf2-dependant transcriptional activity (AID 720636; active = well fitted curve in the direction sought with a large enough effect in the repeat runs; an effect the other way counts as inactive or inconclusive; also: % of control where 0% means no effect). The settings on record: ARE-luc HepG2, Nrf2 luciferase reporter, 16 h; series mostly up to 92.4 µM. In short, it runs like this: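 Quantitative HTS format in HepG2 cells stably expressing an ARE-luciferase reporter; 16 hr compound treatment at 37 C, luciferase signal detected with ONE-Glo.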

A short description of experiment [19]: qHTS assay for small molecule antagonists of the retinoid-related orphan receptor gamma (ROR-gamma) signaling pathway - cell viability counter screen (AID 720652; active = well fitted curve in the direction sought with a large enough effect in the repeat runs; an effect the other way counts as inactive or inconclusive;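 also: compound exposure lasted 16 hr before ATP read; % is scaled to controls: 0 for no effect and ±100 for the full control effect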). The settings on record: RORgamma reporter cell line viability counter screen; series mostly up to 92.2 µM. In short, it runs like this:
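CHO cells carrying TET-inducible ROR and RORE-luciferase reporter, plated 5 hr, then dosed with compound plus doxycycline. After 16 hr at 37 C, viability read as intracellular ATP by CellTiter-Glo luminescence.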

Experiment [20] can be described thus: qHTS assay for small molecule agonists of the antioxidant response element (ARE) signaling pathway measured by Nrf2-dependant transcriptional activity - cell viability counter screen (AID 720653; active = well fitted curve in the direction sought with a large enough effect in the repeat runs; an effect the other way counts as inactive or inconclusive; also: % is scaled to controls: 0 for no effect and ±100 for the full control effect). The settings on record: ARE-bla HepG2 viability, CellTiter-Glo ATP luminescence, 16 h; stronger effect = lower value. The method in brief: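 ARE-bla HepG2 cells (2,000/well) rested 5 hrs at 37C/5% CO2, then exposed to compounds in DMSO for 16 hrs. Viability was read in the same wells as intracellular ATP by luminescence, 30 min at room temperature after reagent addition.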

A short description of experiment [21]: qHTS assay for cell viability of HEK293 cells (AID 743288). Also: % is scaled to controls: 0 for no effect and ±100 for the full control effect; nearly all actives have a fitted effect of over 50% in size. Particulars: ATP luminescence (CellTiter-Glo), 18 h; max response: stronger effect = lower value. The method in brief:
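The Tox21 protocol used parental HEK293 cells treated for 18 h at 37 C with compounds delivered by pintool; ATP-coupled luminescence after 30 min at room temperature gave viability.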

Experiment [22] is described as follows: qHTS assay for cell viability of the p53RE-bla HCT-116 cell line (AID 743292). Also: % is scaled to controls: 0 for no effect and ±100 for the full control effect; nearly all actives have a fitted effect of over 55% in size. Particulars: p53RE-bla HCT-116 viability, ATP luminescence, 16 h; series mostly up to 95 µM. The method in brief:
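Viability of compound-treated p53RE-bla HCT-116 cells is taken from ATP-dependent luciferase luminescence. Treatment lasts 16 h at 37 C after a 5 h settling period; detection follows 30 min at room temperature.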

Experiment [23] has as its target Nuclear receptor subfamily 1 group I member 2 (Rattus norvegicus) (UniProt Q9R1A7). The experiment in a line: qHTS assay for small molecule activators of the rat pregnane X receptor (rPXR) signaling pathway (AID 651751; call rule not given here; also: 0% is about no effect). Particulars: rPXR reporter cells, luciferase (One-Glo), 24 h.
Experiment [24] in a line: qHTS assay for small molecule activators of the human pregnane X receptor (PXR) signaling pathway (AID 720659; call rule not given here; also: 0% is about no effect). Particulars: DPX-2 HepG2 CYP3A4-luciferase, 24 h; series mostly up to 92.3 µM.

Inconclusive results are not listed. Activity calls are given as the source filed them. Unless noted, calls follow the shape of the dose curve; as a rule, active = well fitted curve in the direction sought with a large enough effect; inconclusive = small, poorly fitted or top-dose-only effect, or another doubt; inactive = no such curve, though single readings can be large; an effect the other way counts as inactive or inconclusive.

Chain of Retinoic acid receptor RXR-alpha (Homo sapiens) (P19793 whole entry, looked up): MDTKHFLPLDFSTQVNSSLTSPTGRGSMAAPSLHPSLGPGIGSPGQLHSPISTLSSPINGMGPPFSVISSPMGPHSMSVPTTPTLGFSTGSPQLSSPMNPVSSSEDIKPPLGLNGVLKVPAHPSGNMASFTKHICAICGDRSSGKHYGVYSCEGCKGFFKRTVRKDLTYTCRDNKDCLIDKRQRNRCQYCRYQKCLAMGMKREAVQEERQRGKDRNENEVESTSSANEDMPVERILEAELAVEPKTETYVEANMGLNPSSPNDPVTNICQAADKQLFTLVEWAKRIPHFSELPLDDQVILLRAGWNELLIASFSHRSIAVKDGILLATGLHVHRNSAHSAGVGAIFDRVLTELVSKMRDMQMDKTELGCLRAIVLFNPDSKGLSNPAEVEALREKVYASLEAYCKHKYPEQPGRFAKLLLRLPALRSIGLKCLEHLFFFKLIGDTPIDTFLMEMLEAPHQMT
Chain of Vitamin D3 receptor (Homo sapiens) (P11473 whole entry, looked up): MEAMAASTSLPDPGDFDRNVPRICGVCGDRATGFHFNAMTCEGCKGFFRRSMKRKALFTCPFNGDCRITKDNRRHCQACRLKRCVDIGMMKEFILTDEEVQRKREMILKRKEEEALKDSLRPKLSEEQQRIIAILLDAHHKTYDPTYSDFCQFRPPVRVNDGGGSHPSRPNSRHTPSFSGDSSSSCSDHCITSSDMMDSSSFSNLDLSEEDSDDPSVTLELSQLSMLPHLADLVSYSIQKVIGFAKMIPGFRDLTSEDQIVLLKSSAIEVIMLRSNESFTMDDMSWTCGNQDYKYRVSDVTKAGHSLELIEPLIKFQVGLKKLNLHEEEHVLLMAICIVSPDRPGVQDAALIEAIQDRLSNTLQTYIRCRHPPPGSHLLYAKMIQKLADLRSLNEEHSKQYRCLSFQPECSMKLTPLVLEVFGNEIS
Chain of Nuclear receptor ROR-gamma (Homo sapiens) (P51449 whole entry, looked up): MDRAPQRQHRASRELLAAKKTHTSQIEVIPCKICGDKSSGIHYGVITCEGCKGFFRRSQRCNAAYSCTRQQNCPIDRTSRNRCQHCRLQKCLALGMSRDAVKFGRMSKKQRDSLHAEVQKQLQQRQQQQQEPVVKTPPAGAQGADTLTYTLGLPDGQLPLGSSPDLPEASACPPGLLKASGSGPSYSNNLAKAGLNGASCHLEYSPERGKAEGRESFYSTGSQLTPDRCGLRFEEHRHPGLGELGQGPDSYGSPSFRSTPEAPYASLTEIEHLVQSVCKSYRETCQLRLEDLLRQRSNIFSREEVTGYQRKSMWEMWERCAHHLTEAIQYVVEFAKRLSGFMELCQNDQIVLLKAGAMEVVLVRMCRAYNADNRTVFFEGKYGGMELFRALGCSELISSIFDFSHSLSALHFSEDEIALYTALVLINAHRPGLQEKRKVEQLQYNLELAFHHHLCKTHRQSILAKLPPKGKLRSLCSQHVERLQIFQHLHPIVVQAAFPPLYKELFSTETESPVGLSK
Chain of Peroxisome proliferator-activated receptor gamma (Homo sapiens) (P37231 whole entry, looked up): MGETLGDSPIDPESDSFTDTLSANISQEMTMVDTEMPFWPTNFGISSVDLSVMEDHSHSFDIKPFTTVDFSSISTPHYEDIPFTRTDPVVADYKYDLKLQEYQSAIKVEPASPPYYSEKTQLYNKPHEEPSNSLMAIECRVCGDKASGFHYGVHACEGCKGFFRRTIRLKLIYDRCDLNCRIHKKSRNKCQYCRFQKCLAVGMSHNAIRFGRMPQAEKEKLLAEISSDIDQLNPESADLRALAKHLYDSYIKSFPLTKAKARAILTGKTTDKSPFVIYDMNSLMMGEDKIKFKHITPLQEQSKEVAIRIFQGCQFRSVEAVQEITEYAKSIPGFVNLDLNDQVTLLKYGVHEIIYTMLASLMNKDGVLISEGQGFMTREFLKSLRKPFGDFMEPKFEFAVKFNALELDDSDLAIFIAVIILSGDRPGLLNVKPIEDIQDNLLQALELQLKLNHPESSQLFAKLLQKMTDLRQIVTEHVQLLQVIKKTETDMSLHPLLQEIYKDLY
Chain of Tumor necrosis factor (Homo sapiens) (P01375 whole entry, looked up): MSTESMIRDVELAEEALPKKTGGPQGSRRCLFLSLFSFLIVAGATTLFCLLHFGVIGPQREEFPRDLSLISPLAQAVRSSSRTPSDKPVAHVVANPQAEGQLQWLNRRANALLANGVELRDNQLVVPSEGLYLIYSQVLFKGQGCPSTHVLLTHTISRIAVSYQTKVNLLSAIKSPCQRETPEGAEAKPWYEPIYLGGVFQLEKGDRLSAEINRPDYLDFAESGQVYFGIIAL
Chain of Peroxisome proliferator-activated receptor alpha (Homo sapiens) (Q07869 whole entry, looked up): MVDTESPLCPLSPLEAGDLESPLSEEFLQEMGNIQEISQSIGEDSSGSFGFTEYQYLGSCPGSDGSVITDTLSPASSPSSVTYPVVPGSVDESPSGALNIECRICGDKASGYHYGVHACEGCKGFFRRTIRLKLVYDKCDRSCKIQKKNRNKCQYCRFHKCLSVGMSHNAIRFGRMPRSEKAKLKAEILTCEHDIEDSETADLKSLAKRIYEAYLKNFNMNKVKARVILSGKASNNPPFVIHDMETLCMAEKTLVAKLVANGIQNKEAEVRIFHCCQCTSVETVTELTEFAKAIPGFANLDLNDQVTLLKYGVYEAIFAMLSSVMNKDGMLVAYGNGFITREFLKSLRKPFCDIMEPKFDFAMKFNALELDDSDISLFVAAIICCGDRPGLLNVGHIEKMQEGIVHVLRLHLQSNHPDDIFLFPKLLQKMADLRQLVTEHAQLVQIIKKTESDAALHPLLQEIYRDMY
Chain of Nuclear receptor subfamily 1 group I member 2 (Rattus norvegicus) (Q9R1A7 whole entry, looked up): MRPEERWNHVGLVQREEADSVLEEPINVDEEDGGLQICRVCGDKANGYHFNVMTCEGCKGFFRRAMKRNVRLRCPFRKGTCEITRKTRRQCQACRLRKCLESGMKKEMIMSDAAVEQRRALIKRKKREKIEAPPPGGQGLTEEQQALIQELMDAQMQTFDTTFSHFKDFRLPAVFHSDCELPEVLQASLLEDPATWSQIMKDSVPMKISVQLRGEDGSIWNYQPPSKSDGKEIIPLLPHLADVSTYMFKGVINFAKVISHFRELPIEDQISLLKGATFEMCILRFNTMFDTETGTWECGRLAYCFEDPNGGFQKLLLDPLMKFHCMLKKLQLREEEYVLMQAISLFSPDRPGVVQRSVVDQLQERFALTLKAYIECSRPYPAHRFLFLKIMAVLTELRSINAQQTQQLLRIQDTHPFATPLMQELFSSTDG
Chain of Voltage-gated inwardly rectifying potassium channel KCNH2 (Homo sapiens) (Q12809 whole entry, looked up): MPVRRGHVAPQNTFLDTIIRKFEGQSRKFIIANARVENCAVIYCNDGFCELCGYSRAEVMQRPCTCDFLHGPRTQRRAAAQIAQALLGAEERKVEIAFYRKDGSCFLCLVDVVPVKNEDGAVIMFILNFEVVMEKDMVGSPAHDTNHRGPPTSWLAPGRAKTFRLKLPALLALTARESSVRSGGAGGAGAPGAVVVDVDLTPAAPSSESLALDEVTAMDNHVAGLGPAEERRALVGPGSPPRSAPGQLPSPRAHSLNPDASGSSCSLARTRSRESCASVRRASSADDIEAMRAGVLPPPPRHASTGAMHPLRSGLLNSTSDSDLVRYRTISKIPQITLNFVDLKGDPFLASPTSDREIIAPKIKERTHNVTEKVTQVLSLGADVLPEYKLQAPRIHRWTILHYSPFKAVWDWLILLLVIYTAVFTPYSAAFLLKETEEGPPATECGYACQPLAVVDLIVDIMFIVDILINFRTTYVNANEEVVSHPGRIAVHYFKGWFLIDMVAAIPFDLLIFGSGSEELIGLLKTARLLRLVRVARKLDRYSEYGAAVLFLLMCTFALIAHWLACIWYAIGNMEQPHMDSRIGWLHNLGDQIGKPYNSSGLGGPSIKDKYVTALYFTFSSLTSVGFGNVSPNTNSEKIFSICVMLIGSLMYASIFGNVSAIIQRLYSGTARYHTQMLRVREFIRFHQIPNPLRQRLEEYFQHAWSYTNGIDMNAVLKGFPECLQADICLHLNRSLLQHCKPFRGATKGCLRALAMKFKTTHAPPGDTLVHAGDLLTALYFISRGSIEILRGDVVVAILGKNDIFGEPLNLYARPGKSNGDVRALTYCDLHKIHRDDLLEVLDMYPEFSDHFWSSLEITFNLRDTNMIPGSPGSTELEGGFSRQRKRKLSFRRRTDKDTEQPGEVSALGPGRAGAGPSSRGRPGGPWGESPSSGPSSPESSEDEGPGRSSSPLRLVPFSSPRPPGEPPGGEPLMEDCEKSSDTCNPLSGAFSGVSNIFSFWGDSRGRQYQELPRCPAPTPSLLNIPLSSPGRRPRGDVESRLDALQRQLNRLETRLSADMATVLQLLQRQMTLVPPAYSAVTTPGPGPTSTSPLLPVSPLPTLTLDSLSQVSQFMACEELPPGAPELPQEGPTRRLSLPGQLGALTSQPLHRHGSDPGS
Chain of Thyroid hormone receptor beta (Homo sapiens) (P10828 whole entry, looked up): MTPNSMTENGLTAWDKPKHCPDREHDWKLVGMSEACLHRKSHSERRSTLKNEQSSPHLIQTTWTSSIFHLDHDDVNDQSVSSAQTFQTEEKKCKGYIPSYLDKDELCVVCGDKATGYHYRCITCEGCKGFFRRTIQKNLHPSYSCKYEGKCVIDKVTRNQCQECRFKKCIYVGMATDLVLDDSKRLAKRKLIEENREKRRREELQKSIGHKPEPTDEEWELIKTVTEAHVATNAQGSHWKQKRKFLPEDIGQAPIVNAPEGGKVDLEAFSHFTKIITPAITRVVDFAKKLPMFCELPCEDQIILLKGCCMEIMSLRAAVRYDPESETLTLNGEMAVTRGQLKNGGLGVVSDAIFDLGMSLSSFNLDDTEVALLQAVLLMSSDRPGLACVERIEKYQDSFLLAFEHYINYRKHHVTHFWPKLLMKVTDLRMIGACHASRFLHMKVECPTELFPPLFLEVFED

Regarding `CC(Cl)Cl`, the outcome in experiment [1], in experiment [2], in experiment [3], in experiment [14], in experiment [18] and in experiment [24] was inactive. Also, the max response is -6.24% in experiment [4]; -2.19% in experiment [6]; 21.2% (inactive) in experiment [7]; 4.62% (inactive) in experiment [16]; -2.99% (inactive) in experiment [20]; -4.5% (inactive) in experiment [21]. Further, in [23], the max response was -1.43% (inactive). Also, the Potency result in experiment [5], in experiment [9], in experiment [10], in experiment [13], in [17] and in experiment [19] was “inactive” each time. Further, the Potency result in [22] was “inactive”. For the same molecule, the activity change % (negative = inhibition) in experiment [8] was -1.63% (inactive). For the same molecule, the figures for the activation in [11], in [12] and in experiment [15] were -4.47% (inactive), 3.47% (inactive) and -0.961% (inactive), respectively.

The values above are taken from PubChem BioAssay (NCATS).
